Source: PubChem BioAssay (National Center for Advancing Translational Sciences (NCATS))
Hits are enriched below; roughly 3.2% of the tested compounds scored in any of these assays.
TRb SRC2 PPI = inhibitors of human thyroid hormone receptor beta-SRC2 interaction | TRbeta-SRC2 peptide binding, fluorescence polarization; receptor liganded with 1 µM T3 | 0.065% of 280,000 active | Potency, µM (titrated, usually from 106 µM), for the others: at the top dose activity change, negative = inhibition, most hits filed as inhibitors | P10828;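 further: plate controls were bound peptide for no effect and peptide without receptor for full effect; nearly all actives have a fitted effect of over 50% in size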
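Assay buffer: 20 mM Tris-HCl, 100 mM NaCl, 10% glycerol, 1 mM EDTA, 0.01% NP-40, 1 mM DTT, 1 uM T3, 5% DMSO; TRb LBD 0.6 uM, Texas Red SRC2 20 nM; FP after 5 hr.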
Tau fibril ThT = inhibitors of human tau fibril formation, thioflavin T binding; recombinant tau K18 P301L, heparin-induced fibrillization, ThT fluorescence; Potency, µM (highest dose often 57.4 µM), for inactives: top-dose activity, negative = inhibition, most hits filed as inhibitors; 2.1% of 270,000 active; further: nearly all actives have a fitted effect of over 55% in size
Target sequence (P10636 561-689 P618L limits assumed): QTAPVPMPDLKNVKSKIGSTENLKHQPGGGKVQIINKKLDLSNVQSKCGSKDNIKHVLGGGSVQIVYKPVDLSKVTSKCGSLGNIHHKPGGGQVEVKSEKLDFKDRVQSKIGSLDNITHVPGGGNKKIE
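Heparin-induced fibrillization of the P301L-mutant K18 repeat-domain fragment of human tau was followed by ThT binding in quantitative high-throughput format.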
Tau FP inhib = blocks human tau fibril formation measured by polarization | K18 P301L tau heparin fibrillization, Alexa594 FP, 6 h | Potency, µM (titrated, usually from 57.7 µM), inactives show at the top dose activity, negative = inhibition, hits mostly inhibitors | 0.39% of 280,000 active | P10636; further: nearly all actives have a fitted effect of over 55% in size
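Human tau K18 […] P301L fragment, 15 uM unlabeled plus 0.24 uM Alexa 594-labeled tau (final), with compound and 20 uM heparin in 100 mM sodium acetate pH 7; 6 hr at 37 C, then Alexa 594 FP read.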
TR SRC2 fluor cs = alters Texas Red total fluorescence, flagging assay interference | TRb/SRC2 Texas Red total fluorescence interference | Potency, µM (highest dose often 106 µM), for the others: top-dose fluorescence change, negative = quenching | 0.29% of 280,000 active | AID 1479; active means well fitted curve in either direction with a large enough effect; inconclusive means small, poorly fitted or top-dose-only effect
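Flags fluorescent or light-absorbing compounds by total fluorescence, S + 2P, at 555 nm excitation and 632 nm emission. Mixture: 20 nM Texas Red SRC2 peptide, 0.6 uM human TRb LBD, 1 uM T3, 5% DMSO; compound exposure 5 h at ambient temperature.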
Tau fluor counter = counter-screen for tau fibril formation inhibitors; tau K18 P301L (four-repeat tau fragment) Alexa594 fluorescence, heparin fibrillization; AID 1463; Potency, µM (series often up to 57.7 µM), inactives show top-dose activity change, negative = decrease; 0.93% of 280,000 active; further: nearly all actives have a fitted effect of over 55% in size
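Human K18 P301L tau (15 uM unlabeled plus 0.24 uM Alexa 594-labeled, final) in 100 mM sodium acetate pH 7 was mixed with compound and 20 uM heparin and incubated 6 hr at 37 C.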
GoLoco inh red = inhibitors of human Gai1-RGS12 GoLoco interaction (red fluorophore). P63096. Gai1:RGS12 GoLoco peptide FP, rhodamine, 10 min. Potency, µM (doses to about 61.6 µM), for the others: top-dose activity, negative = inhibition, hits mostly inhibitors. 0.44% of 230,000 active; active means well fitted inhibition curve with a large enough effect, not every such curve was filed as active; inactive means no such curve, though single readings can be large or run the other way; further: nearly all actives have a fitted effect of over 30% in size
Target sequence (P63096 whole entry, looked up): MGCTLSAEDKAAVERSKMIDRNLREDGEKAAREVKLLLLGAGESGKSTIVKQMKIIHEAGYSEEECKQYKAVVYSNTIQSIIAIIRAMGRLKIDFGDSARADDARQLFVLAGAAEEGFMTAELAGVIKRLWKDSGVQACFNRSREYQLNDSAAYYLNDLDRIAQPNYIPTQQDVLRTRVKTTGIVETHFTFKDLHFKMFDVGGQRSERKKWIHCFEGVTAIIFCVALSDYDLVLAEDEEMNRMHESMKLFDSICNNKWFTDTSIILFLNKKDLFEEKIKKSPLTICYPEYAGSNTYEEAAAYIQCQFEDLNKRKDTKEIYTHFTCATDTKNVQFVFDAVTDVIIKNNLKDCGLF
* hit, by the source's call; u = inconclusive; x = no result shown; [ ] = remark or other dose. Unless noted, the call rests on the fitted dose curve; in most records, active means well fitted curve in the direction sought with a large enough effect; inconclusive means small, poorly fitted or top-dose-only effect, or another doubt; inactive means no such curve, though single readings can be large; an effect the other way counts as inactive or inconclusive. Unless noted, on the % scale 0 is the no-effect control and ±100 the full control effect; potency means the concentration at half of the fitted maximal effect.

SMILES	TRb SRC2 PPI	Tau fibril ThT	Tau FP inhib	TR SRC2 fluor cs	Tau fluor counter	GoLoco inh red
COC(=O)C1=C(C(=O)OC)[C@@H]2N(C)c3ccccc3[C@@]23C[C@@H](C(=O)OC)N(S(=O)(=O)c2ccc([N+](=O)[O-])cc2)C3=N1	6%[11.2 µM]	-11%[11.5 µM]	10%[11.6 µM]	-4%[11.2 µM]	-22%[11.6 µM]	3%[14.2 µM]
COc1ccc(C(=O)C[N+]2(C)CCOCC2)cc1	-2%	-7%	-4%	-2%	-9%	7.1µM*
O=C(Nc1nnc(S(=O)(=O)Nc2ccccc2)s1)c1ccccc1Cl	-3%	u	-2%	-1%	-20%	x
COc1ccc(Nc2ccccc2N)cc1	1%	u	u	u	-23%	142%
CCOC(=O)C1=C(C)N=c2s/c(=C/c3ccco3)c(=O)n2C1c1cccc(OC)c1 (stereo unspecified)	-3%	14µM*	u	-4%	-23%	221%
N#CC1=C(S)N(c2ccccc2)C(c2ccc(-c3cccc(Cl)c3)o2)NC1=O (stereo unspecified)	0%	22µM*	u	1%	-28%	15%
COc1cccc([C@@H]2Oc3ccc(Br)cc3C(=O)[C@H]2OC(=O)NS(=O)(=O)c2ccc(F)cc2)c1	13%	-11%	-9%	-3%	-10%	63%
COC(=O)C1=C(C(=O)OC)[C@@H]2N(C)c3ccccc3[C@@]23C[C@@H](C(=O)OC)N(S(=O)(=O)c2ccc4c(c2)OCCN4C)C3=N1	8%[11.2 µM]	10%[11.5 µM]	-3%[11.6 µM]	0%[11.2 µM]	-4%[11.6 µM]	1%[14.2 µM]
CCC(C)c1cc([N+](=O)[O-])cc([N+](=O)[O-])c1OC(C)=O (stereo unspecified)	-1%	x	x	-4%	x	x
COc1ccccc1NCCC(=O)OCC(=O)NC1CC1	u	6%	1%	3.5µM*[quencher]	4%	-11%
CCCc1ccc(Oc2cn[nH]c2-c2ccc(O)c(C)c2O)cc1	-4%	25µM*	-6%	-4%	14µM*[quencher]	7%
CCOC(=O)c1ccc(NC(=O)c2c(NC(=O)CCC(=O)O)sc3c2CCCCC3)cc1	0%[53 µM]	u	-15%	0%[53 µM]	-2%	-3%
Cc1ccc(N=Nc2c(O)[nH]c3ccc(F)cc23)cc1	-5%	u	-18%	2%	-26%	2%
C=C(C)C(=O)/C=C/CCC/C=C/C(=O)OCC	7%	-17%	-14%	-1%	-11%	-6%
C/C(=N\N=C\c1ccc(N(C)C)cc1)c1cccc([N+](=O)[O-])c1	7%	1.3µM*	9%	-6%	-29%	5%
COC(=O)C1=C(C)NC(C)=C(C(=O)OCCSc2ccccc2)[C@@H]1C	9%	-19%	10%	0%	16µM*[quencher]	3%
COC(=O)C1=C(C)N(Cc2ccc(C)cc2)C(=O)/C1=C\c1ccc(O)c(OC)c1	-1%	14µM*	u	3%	u	-26%
CNC(=O)c1[nH]cnc1C(=O)N[C@@H](Cc1ccccc1)C(=O)OCc1ccccc1	2%	4%	u	0%	u	3%
NC(=O)NC(=O)[C@H]1CCCC[C@@H]1C(=O)O	x	x	x	x	x	8%[14.2 µM]
CCNc1ncc2ncc(=O)n(Cc3ccc(F)cc3)c2n1	x	x	x	x	x	6%
O[C@@H]1[C@@H](OCc2ccccc2)OC[C@H](O)[C@@H]1O	x	x	x	x	x	4%[14.2 µM]
CCN(CC)c1cc2c(cc1F)c(=O)c(S(=O)(=O)c1ccc(OC)cc1)cn2CC	-25%	0%	0%	50µM*[quencher]	-1%	x
